Usually inhibition stands for the change of the read-out against control, counted positive when it falls.

The structures appear in SMILES notation. Unmarked numbers belong to inactive results. The rule behind the calls is not given here.

The values that follow come from PubChem BioAssay.

The target in this test is Pantothenate synthetase (Mycobacterium tuberculosis (strain ATCC 25618 / H37Rv)) (UniProt P9WIL5). As to the kind of experiment: Coupled enzyme confirmation of inhibitors against recombinant Mtb PanC (AID 375).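 Note: 0% = full reaction with vehicle and 100% = no enzyme background.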 The note with it: coupled enzyme assay; at 10 µM, hits give high values.
Pantothenate synthetase (Mycobacterium tuberculosis (strain ATCC 25618 / H37Rv)), sequence (P9WIL5 whole entry, looked up): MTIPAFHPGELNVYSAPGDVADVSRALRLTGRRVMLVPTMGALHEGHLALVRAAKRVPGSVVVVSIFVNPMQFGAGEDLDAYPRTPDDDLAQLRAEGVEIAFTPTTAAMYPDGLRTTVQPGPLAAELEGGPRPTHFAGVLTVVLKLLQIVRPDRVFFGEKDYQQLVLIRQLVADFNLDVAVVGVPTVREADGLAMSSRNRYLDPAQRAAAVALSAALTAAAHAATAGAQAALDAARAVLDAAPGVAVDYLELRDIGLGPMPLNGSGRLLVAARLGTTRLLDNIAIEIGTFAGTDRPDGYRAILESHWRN

With `COC1=CC(=O)CC(C)C12Oc1c(Cl)c(OC)cc(OC)c1C2=O` (stereo not drawn), the inhibition is 0%. `CC1(C)C2CCC1(C)C(OC(=O)CSc1nc(N)cc(=O)[nH]1)C2` (stereo not drawn): the inhibition is 0%. Regarding `Cc1ccc(-c2noc(CCC(=O)N3CCN(c4cccc(C(F)(F)F)c4)CC3)n2)cc1`, the inhibition is 0%.

For the molecule `O=C(c1cccc(C(=O)N2CCN(c3ccccc3)CC2)c1)N1CCN(c2ccccc2)CC1`, the inhibition was 0%. In the case of `CCCC(C(=O)NCc1ccco1)N(C(=O)CNS(=O)(=O)c1ccc(Cl)cc1)C1CCCC1` (stereo not drawn), the inhibition is 0%. Next, `CN1CCc2c(sc3c2C(=O)NC(c2cccc(OC(=O)c4cccs4)c2)N3)C1` (stereo not drawn): 0%; `CC(=O)NCCc1ccc(S(=O)(=O)NCc2ccc3c(c2)OCO3)cc1`: 0%; `Cc1nc(NC(=O)c2csc3ccccc23)sc1C`: 0%. The same measure for `CCCCC(=O)Nc1ccc(NC(=O)C2CC2)nc1`: 2%. Next, `Cc1cc(C(=O)Nc2cccnc2)no1`: 0%. With `Cc1ccc(S(=O)(=O)NCCN2CCOCC2)cc1C`, the inhibition is 3%. For the molecule `COc1cccc(-c2nc(CS(=O)(=O)CC(=O)Nc3cc(C)ccc3C)c(C)o2)c1`, the inhibition was 0%. Consider `O=C(CCNS(=O)(=O)c1ccc(Br)s1)N1CCCCC1`, for which the inhibition was 0%.

Regarding `O=C(NCc1ccccc1)N1CCn2c(nc3ccccc32)C1`, the inhibition is 3%. For the molecule `CC1CCCCC1NC(=O)Cn1ncc2ccccc21` (stereo not drawn), the inhibition was 0%. The same measure for `CN(c1ccccc1C(=O)NCC1CCCO1)S(C)(=O)=O` (stereo not drawn): 2%; for `CCCCCc1c(C)nc(N2CCc3ccccc32)[nH]c1=O`: 0%; for `CCN1CCN(Cc2c(C)[nH]c3ccc(OC)cc3c2=O)CC1`: 1%.
